Test results reported in PubChem BioAssay (Tox21).
Where “and” joins values, the source holds several entries; their conditions need not be identical. Equal entries are not always repeated. Results filed as inconclusive are left out. A structure can be active in one record and inactive in another. Calls of active or inactive are those of the source. Unless noted, calls follow the shape of the dose curve; as a rule, active = well fitted curve in the direction sought with a large enough effect in the repeat runs; inconclusive = weak or mixed curves; inactive = no such curve, though single readings can be large; an effect the other way counts as inactive or inconclusive.

How the values were obtained:
[1] = qHTS assay to identify small molecule agonists of the NFkB signaling pathway (AID 1159509; active = well fitted curve in the direction sought with a large enough effect in the signal ratio in the repeat runs, not every such curve was filed as active; the % refers to the signal ratio; also: series mostly up to about 61 µM)
Outline: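 Beta-lactamase reporter assay run in quantitative high-throughput format on an NF-kB-responsive ME-180 line, with 5 hr compound treatment and a FRET-based blue/green fluorescence readout.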

[2] = qHTS assay to identify small molecule agonists of the endoplasmic reticulum stress response signaling pathway (AID 1159516; active = well fitted activation curve with a large enough effect in the signal ratio in the repeat runs, not every such curve was filed as active; the % refers to the signal ratio)
Outline: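 Ratiometric FRET readout (405 nm excitation; 460 and 530 nm emission) of a beta-lactamase gene driven by the ER stress response element, after 2 hr substrate loading. HeLa ESRE-bla cells were seeded overnight and treated with compounds for only 5 hr at 37 C.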

[3] = qHTS assay to identify small molecule agonists of the endoplasmic reticulum stress response signaling pathway - cell viability counter screen (AID 1159517; calls by dose curve; also: nearly all actives have a fitted effect of over 50% in size; also: potency is read from the fitted curve at half-maximal effect)
Outline: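 After overnight attachment, ESRE-bla HeLa cells were treated with Tox21 library compounds for 5 hr. CellTiter-Glo luminescence, read 30 min post-addition at room temperature, reported viability.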

[4] = qHTS assay to identify small molecule antagonists of the retinoid-related orphan receptor gamma (ROR-gamma) signaling pathway - cell viability counter screen (AID 1159520); also: nearly all actives have a fitted effect of over 50% in size; also: potency is read from the fitted curve at half-maximal effect
Outline: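 Cytotoxicity was read from cellular ATP (CellTiter-Glo luminescence) after 16 hr at 37 C with 1 uM doxycycline induction. The inducer was added 2 hr after compound transfer to Tet-on ROR gamma CHO cells.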

[5] = target: Nuclear receptor ROR-gamma (Homo sapiens) (UniProt P51449); assay: qHTS assay to identify small molecule antagonists of the retinoid-related orphan receptor gamma (ROR-gamma) signaling pathway (AID 1159521; also: nearly all actives have a fitted effect of over 50% in size; also: potency is read from the fitted curve at half-maximal effect)
Outline: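 Tet-on ROR-gamma CHO cells with ROR response element-luciferase reporter; compounds added 2 hr before 1 uM doxycycline induction, then 16 hr at 37 C. Antagonism scored as decreased ONE-Glo luminescence.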

[6] = qHTS assay to identify small molecule agonists of the AP-1 signaling pathway - cell viability counter screen (AID 1159525; calls by dose curve; also: nearly all actives have a fitted effect of over 55% in size)
Outline: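 Intracellular ATP by Cell Titer Glo luminescence (30 min, RT) in the same ME-180 AP-1-bla wells after the 5 h compound exposure at 37 °C. Normalised to tetra n-octyl ammonium bromide and DMSO controls.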

[7] = qHTS assay to identify small molecule agonists of the AP-1 signaling pathway (AID 1159526; calls by dose curve)
[8] = qHTS assay to identify small molecule antagonists of the retinoid acid receptor (RAR) signaling pathway - cell viability counter screen (AID 1159551); also: nearly all actives have a fitted effect of over 35% in size; also: potency is read from the fitted curve at half-maximal effect
Outline: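 Cytotoxicity counter screen: ATP content quantified by CellTiter-Glo luminescence in C3RL4 cells treated 6 hr at 37 C with compound and retinol (1 uM final). Cells plated at 1,000/well and cultured overnight before dosing.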

[9] = qHTS assay to identify small molecule antagonists of the retinoic acid receptor (RAR) signaling pathway (AID 1159552; also: nearly all actives have a fitted effect of over 50% in size; also: potency is read from the fitted curve at half-maximal effect)
Outline: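 Retinol signaling pathway inhibitors screened in C3RL4 RARE-luciferase reporter cells seeded overnight at 37 C, then compounds added with 1 uM (final) retinol as pathway substrate. After 6 hr at 37 C, luciferase luminescence read after 30 min at room temperature.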

[10] = qHTS assay to identify small molecule agonists of the retinoic acid receptor (RAR) signaling pathway (AID 1159553); also: potency is read from the fitted curve at half-maximal effect
Outline: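 Luminescence was measured 30 min after luciferase reagent addition at room temperature. Before that, C3RL4 reporter cells (1,000 per well, plated overnight) were treated with compound for 6 hr at 37 C and 5% CO2.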

[11] = qHTS assay to identify small molecule agonists of the NFkB signaling pathway - cell viability counter screen (AID 1159515; calls by dose curve; also: nearly all actives have a fitted effect of over 55% in size; also: potency is read from the fitted curve at half-maximal effect)
Outline: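 Read by CellTiter-Glo luminescence (30 min, room temperature) in the wells also used for the beta-lactamase FRET read. ME-180 NFkB-bla cells at 2,000 per well were plated overnight, then exposed to compound for 5 hr at 37 C.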

[12] = qHTS assay to identify small molecule agonists of the RXR signaling pathway - cell viability counter screen (AID 1159529); also: nearly all actives have a fitted effect of over 50% in size; also: potency is read from the fitted curve at half-maximal effect
Outline: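 RXR-alpha-UAS-bla HEK 293T cells in medium with 2% charcoal-stripped FBS were pre-incubated 5 hr, then compound-treated 16 hr at 37 C. Viability was read by CellTiter-Glo luminescence in the same wells as the beta-lactamase assay, with tetraoctyl ammonium bromide as positive control.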

[13] = qHTS assay to identify small molecule antagonists of the vitamin D receptor (VDR) signaling pathway - cell viability counter screen (AID 743225); also: nearly all actives have a fitted effect of over 50% in size
Outline: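 VDR-UAS-bla HEK 293T cells were plated and incubated 4 h at 37C, then dosed with compound plus 3 nM (final) 1-alpha,25-dihydroxyvitamin D3 for 16 h. After the 2 h beta-lactamase read, viability in the same wells was read as CellTiter-Glo luminescence after 30 min at room temperature.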

[14] = target: Retinoic acid receptor RXR-alpha (Homo sapiens) (UniProt P19793); assay: qHTS assay to identify small molecule agonists of the RXR signaling pathway (AID 1159527; calls by dose curve; also: nearly all actives have a fitted effect of over 35% in size)
Outline: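 GeneBLAzer RXR-alpha-UAS-bla HEK 293T cells in 2% charcoal-stripped FBS medium were exposed to compounds for 16 hr at 37 C in agonist mode. Beta-lactamase reporter read as 460/530 nm FRET ratio after 2 hr substrate loading.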

[15] = qHTS assay to identify small molecule antagonists of the estrogen related receptor (ERR) signaling pathway - cell viability counter screen (AID 1224818);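 also: series mostly up to about 46 µM; viability measured after 17.5 h of compound exposure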
Outline: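 Cytotoxicity counter screen: fluorescence from CellTiter-Fluor, added after 17.5 h compound exposure at 37 C and read 30 min later. ERR cell line seeded at 2,000 cells/well, preincubated 6 h before dosing.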

[16] = qHTS assay to identify small molecule agonists of the estrogen related receptor (ERR) signaling pathway (AID 1224820)
Outline: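 Following a 6 h settling period, 2,000 ERR cells per well receive DMSO-dissolved compounds by pin tool and incubate 18 h at 37 C; agonist activity is scored from One-Glo luminescence read 30 min post-addition.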

[17] = system: estrogen-related receptor alpha (ERRalpha) with PGC-1alpha coactivator, human; assay: qHTS assay to identify small molecule antagonists of the estrogen related receptor signaling pathway with the pleiotropic PPARgamma coactivator (PGC) (AID 1224821; calls by dose curve)
Outline: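 Screening used NTP's PGC/ERR cells, dosed via pin tool with compound in DMSO alongside positive and negative controls. After 18 h at 37 C, One-Glo reagent sat 30 min at room temperature before luminescence detection.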

[18] = qHTS assay to identify small molecule antagonists of the estrogen related receptor signaling pathway with the pleiotropic PPARgamma coactivator (PGC) cell viability counter screen (AID 1224822; also: series mostly up to about 46 µM)
Outline: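 Viability counter-screen read by fluorescence intensity after 30 min with CellTiter-Fluor at 37 C; PGC/ERR reporter cells were exposed to compounds for 17.5 h at 37 C following a 6 h preincubation.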

[19] = qHTS assay to identify small molecule agonists of the estrogen related receptor signaling pathway with the pleiotropic PPARgamma coactivator (PGC) (AID 1224823)
Outline: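 In this quantitative high-throughput screen, an 18 h, 37 C treatment of PGC/ERR cells with compounds in DMSO preceded a One-Glo luminescence read taken after 30 min at room temperature.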

Measured: Potency

Chain of Retinoic acid receptor RXR-alpha (Homo sapiens) (P19793 whole entry, looked up): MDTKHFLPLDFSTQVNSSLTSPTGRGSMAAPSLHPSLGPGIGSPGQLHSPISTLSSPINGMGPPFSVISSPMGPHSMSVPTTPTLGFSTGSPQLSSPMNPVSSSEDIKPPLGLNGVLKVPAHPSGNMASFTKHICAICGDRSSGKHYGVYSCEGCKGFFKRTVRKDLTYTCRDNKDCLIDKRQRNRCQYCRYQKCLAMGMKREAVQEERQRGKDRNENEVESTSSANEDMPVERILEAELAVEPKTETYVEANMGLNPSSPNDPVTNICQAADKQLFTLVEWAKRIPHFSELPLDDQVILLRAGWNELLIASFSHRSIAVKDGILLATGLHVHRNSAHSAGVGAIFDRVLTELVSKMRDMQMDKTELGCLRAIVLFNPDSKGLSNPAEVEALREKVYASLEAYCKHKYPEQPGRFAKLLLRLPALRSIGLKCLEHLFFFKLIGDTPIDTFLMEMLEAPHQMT

O=C=Nc1ccc(Cl)cc1
active: [10] 24.3 µM
inactive: [1] | [2] | [3] | [4] | [5] | [6] | [7] | [8] | [9]

C(=NC1CCCCC1)=NC1CCCCC1
inactive: [1] | [11] | [3] | [6] | [7] | [12] | [8] | [9] | [10]

CN1C(=O)C(O)N=C(c2ccccc2)c2cc(Cl)ccc21 (centres undefined)
active: [9] 63.3 µM
inactive: [13] | [1] | [11] | [4] | [6] | [7] | [14] | [12] | [8] | [10]

CCOP(=S)(OCC)Oc1nc(Cl)c(Cl)cc1Cl
inactive: [13] | [1] | [11] | [3] | [6]
61.3 µM (active) and inactive: [8]
active: [12] 21.9 µM and 49 µM
27.4 µM (active) and inactive: [5]

O=S1OC[C@@H]2[C@H](CO1)[C@]1(Cl)C(Cl)=C(Cl)[C@@]2(Cl)C1(Cl)Cl (some centres undefined)
inactive: [1] | [11] | [8] | [9]
active: [5] 54.5 µM | [12] 49 µM

CC(C)=CCOc1c2occc2cc2ccc(=O)oc12
not listed: [2] | [4] | [12]
inactive: all other assays above

CCOC(=O)CBr
not listed: [11] | [13] | [15] | [16] | [17] | [18] | [19]
inactive: all other assays above

O=[N+]([O-])c1ccc(F)c([N+](=O)[O-])c1
inactive: [13] | [1] | [11] | [6] | [7] | [14] | [8] | [9] | [10]
active: [3] 17.5 µM | [5] 49 µM

CCCCN(N=O)C(=N)N[N+](=O)[O-]
inactive: [13] | [1] | [11] | [3] | [5] | [6] | [14] | [8] | [10]

C/C(=C\c1ccccc1)[N+](=O)[O-]
inactive: [1] | [6] | [12] | [8]
active: [11] 54.9 µM | [4] 27.3 µM | [5] 19.3 µM | [9] 30.6 µM

CCCCCCCCCC(=O)O[C@H]1CC[C@H]2[C@@H]3CCC4=CC(=O)CC[C@@H]4[C@H]3CC[C@]12C
inactive: [1] | [11] | [3] | [5] | [6] | [7] | [12] | [8] | [9] | [10]

CC(C)(OO)c1ccccc1
inactive: [1] | [11] | [6] | [7] | [12] | [8] | [9] | [10]
active: [3] 43.6 µM

Brc1ccccc1
not listed: [3] | [11] | [15] | [16] | [17] | [18] | [19]
inactive: all other assays above

Clc1ccc(C(OCCN2CCCCC2)c2ccccc2)cc1 (centres undefined)
inactive: [13] | [1] | [2] | [3] | [6] | [8]

Clc1cccc(SC2CCNCC2)n1
not listed: [5] | [11] | [15] | [16] | [17] | [18] | [19]
inactive: all other assays above

C=CC(=O)OCCCCO
inactive: [13] | [1] | [2] | [3] | [4] | [6] | [14]

C[N+](C)(C)CCCl
not listed: [3] | [11] | [15] | [16] | [17] | [18] | [19]
inactive: all other assays above

C=CC(=O)OCC(C)C
inactive: [13] | [1] | [2] | [3] | [4] | [6] | [7] | [14] | [8]

O=[N+]([O-])C(Br)(CO)CO
inactive: [1] | [2] | [6]
active: [4] 43.3 µM | [5] 48.6 µM

[CH3][Sn]([CH3])([Cl])[Cl]
active: [9] 55.4 µM and 48.6 µM
inactive: [1] | [2] | [3] | [6] | [8]

CCOP(=O)(OCC)O/C(=C/Cl)c1ccc(Cl)cc1Cl
inactive: [1] | [2] | [3] | [6] | [12] | [8] | [10]

CCO[C@H]1O[C@@H]2OC3(C)CC[C@H]4[C@H](C)CC[C@@H]([C@H]1C)[C@@]24OO3
inactive: [13] | [1] | [2] | [3] | [4] | [6] | [12] | [8] | [9] | [10]

c1ccoc1
inactive: [13] | [1] | [2] | [3] | [6] | [7] | [14] | [8]

O=C(NC(=O)c1c(F)cccc1F)Nc1ccc(OC(F)(F)C(F)OC(F)(F)F)c(Cl)c1 (centres undefined)
inactive: [13] | [1] | [2] | [4] | [6] | [7] | [12] | [8]

BrCCCCBr
inactive: [13] | [1] | [2] | [4] | [6] | [7] | [12] | [8] | [9] | [10]

CCCCCC[N+](=O)[O-]
inactive: [1] | [2] | [4] | [6] | [7] | [14] | [12] | [8]
